What was measured:
Test in all cases: log2 ratio of Biotin-Ahx-Ub-VS probe labelling (fragment/DMSO); higher = less target engagement (more negative = stronger competition), active = hit call of the paper (q ≤ 0.05, log2 ratio ≤ -1)
Conditions in all cases: compound concentration: 200 uM; treatment time: 3 h
USP34 = USP34 (UniProt Q70CQ2)
How it was run: (§1)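 Average log2 ratios of fragment over vehicle were obtained by unpaired t-test from global-median-normalised Spectronaut label-free quantities. Proteins with ≥2 unique peptides were included. HEK293T lysate (495 µg per sample) was treated in triplicate with fragment at 200 µM or vehicle for 3 h, then with Biotin-Ahx-Ub-VS at 0.5 µM final for 1 h, and labelled DUBs were NeutrAvidin-enriched and run by diaPASEF LC-MS/MS.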

USP36 = molecular target: T1, USP36 (UniProt Q9P275)
T1 sequence (whole entry): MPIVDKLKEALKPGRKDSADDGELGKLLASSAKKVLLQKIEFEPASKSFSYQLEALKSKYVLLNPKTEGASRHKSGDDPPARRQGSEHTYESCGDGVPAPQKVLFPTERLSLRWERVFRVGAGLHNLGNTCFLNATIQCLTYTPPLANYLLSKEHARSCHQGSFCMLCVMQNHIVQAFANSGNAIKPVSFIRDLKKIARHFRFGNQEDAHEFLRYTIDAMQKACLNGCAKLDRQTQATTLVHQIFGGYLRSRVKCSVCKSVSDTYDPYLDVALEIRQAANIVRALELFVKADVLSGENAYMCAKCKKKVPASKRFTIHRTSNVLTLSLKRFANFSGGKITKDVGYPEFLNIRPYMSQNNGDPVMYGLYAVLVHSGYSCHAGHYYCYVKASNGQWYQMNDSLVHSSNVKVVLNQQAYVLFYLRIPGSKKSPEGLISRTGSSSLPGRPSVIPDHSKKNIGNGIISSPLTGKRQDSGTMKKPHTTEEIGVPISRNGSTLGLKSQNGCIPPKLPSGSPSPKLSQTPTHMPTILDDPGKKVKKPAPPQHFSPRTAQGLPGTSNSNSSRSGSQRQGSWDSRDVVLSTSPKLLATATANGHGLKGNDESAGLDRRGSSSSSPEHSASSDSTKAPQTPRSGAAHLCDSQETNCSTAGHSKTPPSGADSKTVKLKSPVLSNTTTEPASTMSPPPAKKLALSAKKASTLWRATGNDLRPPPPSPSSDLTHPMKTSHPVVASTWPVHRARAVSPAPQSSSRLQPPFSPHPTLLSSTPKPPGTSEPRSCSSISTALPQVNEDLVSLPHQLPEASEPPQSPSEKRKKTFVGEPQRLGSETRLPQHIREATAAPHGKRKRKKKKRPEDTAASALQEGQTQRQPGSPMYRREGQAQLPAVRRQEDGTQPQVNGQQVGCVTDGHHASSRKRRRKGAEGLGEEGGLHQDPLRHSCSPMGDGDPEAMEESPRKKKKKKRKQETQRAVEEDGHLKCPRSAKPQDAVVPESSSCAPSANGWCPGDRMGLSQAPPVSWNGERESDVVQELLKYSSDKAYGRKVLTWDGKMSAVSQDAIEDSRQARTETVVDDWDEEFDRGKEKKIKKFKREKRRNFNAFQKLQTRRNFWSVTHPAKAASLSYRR
How it was run: as §1

USP38 = molecular target: T2, USP38 (UniProt Q8NB14)
T2 sequence (whole entry): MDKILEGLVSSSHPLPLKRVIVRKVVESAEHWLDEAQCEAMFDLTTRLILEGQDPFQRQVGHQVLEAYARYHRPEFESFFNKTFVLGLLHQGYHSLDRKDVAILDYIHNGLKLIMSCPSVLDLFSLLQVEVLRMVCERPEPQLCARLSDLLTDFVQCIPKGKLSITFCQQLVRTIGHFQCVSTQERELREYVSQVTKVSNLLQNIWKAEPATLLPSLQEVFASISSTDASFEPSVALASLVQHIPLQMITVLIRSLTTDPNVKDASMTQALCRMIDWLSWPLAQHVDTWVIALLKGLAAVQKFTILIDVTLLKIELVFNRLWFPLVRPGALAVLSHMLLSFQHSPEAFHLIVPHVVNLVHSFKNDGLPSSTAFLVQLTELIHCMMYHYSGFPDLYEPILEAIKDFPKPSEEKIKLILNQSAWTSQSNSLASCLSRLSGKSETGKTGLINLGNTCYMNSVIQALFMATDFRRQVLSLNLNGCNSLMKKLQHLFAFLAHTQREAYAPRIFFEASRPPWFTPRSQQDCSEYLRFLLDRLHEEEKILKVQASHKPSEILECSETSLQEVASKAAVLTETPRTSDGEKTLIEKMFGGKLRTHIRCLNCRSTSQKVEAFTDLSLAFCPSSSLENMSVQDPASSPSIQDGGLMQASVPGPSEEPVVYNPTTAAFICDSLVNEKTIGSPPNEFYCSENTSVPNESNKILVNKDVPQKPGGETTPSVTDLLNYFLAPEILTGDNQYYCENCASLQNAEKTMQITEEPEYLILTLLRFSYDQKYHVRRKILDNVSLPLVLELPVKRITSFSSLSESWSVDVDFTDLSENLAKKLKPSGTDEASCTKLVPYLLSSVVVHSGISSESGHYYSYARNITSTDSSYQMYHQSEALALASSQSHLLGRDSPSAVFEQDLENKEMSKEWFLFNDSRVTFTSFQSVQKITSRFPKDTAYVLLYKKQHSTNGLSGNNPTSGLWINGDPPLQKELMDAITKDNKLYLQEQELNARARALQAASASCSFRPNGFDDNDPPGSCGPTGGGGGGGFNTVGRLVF
How it was run: as §1

USP39 = molecular target: T3, USP39 (UniProt Q53GS9)
T3 sequence (whole entry): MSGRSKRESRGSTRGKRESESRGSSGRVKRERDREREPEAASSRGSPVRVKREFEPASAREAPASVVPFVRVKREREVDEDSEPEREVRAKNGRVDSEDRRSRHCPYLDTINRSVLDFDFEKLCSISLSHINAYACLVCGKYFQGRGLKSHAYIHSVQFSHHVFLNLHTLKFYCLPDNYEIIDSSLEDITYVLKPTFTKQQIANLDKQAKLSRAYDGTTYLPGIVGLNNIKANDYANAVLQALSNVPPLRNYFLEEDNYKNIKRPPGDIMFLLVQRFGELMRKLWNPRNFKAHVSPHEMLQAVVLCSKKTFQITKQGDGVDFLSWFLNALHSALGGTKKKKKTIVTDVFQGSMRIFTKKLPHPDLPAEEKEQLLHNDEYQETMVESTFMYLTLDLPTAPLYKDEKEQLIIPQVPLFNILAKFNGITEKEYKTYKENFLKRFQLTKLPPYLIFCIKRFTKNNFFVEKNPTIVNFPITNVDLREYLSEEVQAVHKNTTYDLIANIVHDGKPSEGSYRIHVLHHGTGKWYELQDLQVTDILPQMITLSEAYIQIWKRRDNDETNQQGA
How it was run: as §1

USP4 = molecular target: T4, USP4 (UniProt Q13107)
T4 sequence (whole entry): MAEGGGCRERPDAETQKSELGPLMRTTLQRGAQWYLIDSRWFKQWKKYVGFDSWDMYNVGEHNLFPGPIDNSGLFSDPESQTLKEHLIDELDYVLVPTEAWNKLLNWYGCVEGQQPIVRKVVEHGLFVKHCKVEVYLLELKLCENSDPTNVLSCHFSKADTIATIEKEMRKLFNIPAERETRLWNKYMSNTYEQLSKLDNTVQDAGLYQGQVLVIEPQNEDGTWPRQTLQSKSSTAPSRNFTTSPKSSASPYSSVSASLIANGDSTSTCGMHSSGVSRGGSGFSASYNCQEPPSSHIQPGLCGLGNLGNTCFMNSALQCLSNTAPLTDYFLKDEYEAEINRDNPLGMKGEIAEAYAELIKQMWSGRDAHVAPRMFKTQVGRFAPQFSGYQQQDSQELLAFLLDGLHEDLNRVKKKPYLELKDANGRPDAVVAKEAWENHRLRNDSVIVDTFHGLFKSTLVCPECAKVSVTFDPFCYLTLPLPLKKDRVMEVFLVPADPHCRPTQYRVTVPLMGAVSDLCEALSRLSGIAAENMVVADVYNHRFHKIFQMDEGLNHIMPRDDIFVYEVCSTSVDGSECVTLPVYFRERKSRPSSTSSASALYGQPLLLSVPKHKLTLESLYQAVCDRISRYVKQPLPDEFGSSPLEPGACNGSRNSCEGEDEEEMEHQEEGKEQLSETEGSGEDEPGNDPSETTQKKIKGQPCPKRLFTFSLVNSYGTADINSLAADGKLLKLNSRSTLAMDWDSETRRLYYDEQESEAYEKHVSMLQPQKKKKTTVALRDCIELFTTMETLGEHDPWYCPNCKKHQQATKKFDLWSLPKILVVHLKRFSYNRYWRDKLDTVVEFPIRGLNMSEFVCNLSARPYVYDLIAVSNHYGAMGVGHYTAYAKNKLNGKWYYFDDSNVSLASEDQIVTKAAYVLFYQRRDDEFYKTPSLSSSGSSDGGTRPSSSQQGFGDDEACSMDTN
How it was run: as §1

Measured: log2 ratio of Biotin-Ahx-Ub-VS probe labelling

USP34, sequence (Q70CQ2 whole entry, the tested form may be a part): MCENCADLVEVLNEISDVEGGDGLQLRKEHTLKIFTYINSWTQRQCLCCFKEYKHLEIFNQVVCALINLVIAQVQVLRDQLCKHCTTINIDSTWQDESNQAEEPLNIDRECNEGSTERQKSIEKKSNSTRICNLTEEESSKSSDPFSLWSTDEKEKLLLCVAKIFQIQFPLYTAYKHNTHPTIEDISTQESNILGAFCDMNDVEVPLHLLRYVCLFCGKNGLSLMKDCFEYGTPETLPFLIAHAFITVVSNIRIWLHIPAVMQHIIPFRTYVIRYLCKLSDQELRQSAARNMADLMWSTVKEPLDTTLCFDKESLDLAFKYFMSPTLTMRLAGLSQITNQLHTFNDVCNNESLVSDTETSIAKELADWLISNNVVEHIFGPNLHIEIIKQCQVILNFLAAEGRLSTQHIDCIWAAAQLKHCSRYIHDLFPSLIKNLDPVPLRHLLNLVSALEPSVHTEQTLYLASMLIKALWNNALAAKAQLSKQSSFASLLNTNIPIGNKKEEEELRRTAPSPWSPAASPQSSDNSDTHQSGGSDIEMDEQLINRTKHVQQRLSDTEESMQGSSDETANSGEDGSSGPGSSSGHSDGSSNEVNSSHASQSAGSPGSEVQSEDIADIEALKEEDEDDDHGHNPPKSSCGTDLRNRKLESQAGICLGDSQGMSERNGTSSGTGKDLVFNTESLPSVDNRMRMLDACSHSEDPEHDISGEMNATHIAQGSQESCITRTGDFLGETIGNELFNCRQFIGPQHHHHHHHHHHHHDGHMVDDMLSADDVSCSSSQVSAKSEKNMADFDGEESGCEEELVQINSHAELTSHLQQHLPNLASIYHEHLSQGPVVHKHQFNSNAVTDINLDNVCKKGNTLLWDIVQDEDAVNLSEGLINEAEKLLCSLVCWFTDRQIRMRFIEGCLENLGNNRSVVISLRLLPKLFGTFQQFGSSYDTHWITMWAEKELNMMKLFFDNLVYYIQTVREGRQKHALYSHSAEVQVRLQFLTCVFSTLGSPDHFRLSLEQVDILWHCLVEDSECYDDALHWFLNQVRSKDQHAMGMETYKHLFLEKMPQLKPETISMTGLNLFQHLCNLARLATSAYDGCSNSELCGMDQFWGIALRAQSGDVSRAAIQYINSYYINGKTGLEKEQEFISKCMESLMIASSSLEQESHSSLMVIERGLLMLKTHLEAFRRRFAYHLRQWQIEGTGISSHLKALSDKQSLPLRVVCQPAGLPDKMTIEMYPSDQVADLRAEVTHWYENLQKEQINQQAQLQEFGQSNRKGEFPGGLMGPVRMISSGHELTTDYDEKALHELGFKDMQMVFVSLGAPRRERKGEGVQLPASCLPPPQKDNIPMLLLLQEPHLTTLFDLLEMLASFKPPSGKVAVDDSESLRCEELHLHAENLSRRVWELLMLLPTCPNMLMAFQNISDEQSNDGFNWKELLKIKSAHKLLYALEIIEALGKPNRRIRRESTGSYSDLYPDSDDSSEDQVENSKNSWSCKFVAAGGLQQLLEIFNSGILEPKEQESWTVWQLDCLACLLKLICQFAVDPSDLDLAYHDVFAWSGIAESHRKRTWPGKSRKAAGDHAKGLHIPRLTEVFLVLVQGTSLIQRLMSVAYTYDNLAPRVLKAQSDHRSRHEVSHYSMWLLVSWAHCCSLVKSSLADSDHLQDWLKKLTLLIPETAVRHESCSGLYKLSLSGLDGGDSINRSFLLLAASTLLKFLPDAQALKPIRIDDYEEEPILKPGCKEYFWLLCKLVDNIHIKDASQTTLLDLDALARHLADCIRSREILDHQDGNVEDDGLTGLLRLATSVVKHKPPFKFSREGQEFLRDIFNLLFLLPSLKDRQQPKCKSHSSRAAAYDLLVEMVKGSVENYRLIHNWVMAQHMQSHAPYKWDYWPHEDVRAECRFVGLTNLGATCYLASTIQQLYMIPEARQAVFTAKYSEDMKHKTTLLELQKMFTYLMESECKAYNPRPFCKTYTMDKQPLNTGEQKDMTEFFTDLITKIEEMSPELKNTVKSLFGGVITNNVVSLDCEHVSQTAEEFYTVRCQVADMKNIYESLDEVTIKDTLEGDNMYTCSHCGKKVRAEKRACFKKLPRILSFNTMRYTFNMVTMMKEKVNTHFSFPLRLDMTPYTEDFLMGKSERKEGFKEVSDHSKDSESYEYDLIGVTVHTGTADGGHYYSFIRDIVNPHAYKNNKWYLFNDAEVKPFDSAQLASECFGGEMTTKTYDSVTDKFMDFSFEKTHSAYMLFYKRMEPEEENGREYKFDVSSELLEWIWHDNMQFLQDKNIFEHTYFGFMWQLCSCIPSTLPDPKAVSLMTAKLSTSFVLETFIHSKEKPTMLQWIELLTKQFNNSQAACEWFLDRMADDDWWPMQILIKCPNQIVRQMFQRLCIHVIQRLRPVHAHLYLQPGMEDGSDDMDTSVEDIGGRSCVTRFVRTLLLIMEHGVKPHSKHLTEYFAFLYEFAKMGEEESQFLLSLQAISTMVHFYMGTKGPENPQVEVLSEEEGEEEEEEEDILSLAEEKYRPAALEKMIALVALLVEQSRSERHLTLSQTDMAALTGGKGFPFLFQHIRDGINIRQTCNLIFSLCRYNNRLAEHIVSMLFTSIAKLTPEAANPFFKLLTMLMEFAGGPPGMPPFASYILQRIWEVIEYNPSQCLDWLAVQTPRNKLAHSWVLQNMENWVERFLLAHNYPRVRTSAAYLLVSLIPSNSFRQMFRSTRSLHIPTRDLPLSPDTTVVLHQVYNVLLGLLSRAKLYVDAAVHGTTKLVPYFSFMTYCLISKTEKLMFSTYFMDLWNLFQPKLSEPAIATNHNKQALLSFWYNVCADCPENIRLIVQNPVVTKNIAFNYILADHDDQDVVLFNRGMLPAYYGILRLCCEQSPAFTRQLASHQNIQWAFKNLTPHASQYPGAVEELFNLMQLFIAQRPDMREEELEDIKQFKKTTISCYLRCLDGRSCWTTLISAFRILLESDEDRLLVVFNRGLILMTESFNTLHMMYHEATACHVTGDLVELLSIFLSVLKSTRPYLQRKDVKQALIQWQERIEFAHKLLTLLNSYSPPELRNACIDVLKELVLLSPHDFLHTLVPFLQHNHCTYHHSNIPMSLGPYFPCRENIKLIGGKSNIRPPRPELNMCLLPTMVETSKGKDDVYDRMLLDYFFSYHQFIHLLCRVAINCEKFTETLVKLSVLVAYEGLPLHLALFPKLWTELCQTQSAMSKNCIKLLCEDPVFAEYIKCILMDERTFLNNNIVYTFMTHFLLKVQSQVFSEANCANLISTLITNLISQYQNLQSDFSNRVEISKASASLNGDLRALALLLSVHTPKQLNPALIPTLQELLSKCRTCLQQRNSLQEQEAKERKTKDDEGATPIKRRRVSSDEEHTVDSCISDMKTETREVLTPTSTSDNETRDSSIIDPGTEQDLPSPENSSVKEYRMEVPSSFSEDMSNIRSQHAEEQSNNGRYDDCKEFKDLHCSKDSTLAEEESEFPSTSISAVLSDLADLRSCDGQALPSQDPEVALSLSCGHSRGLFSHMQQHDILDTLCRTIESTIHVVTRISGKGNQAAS

Cl.O=C(CCl)N1CCn2ncc(O)c2C1
inactive: USP34 -0.237 | USP36 -0.037 | USP38 -0.188 | USP39 0.194 | USP4 -0.298

From the supplement of paper PMC11732987, “Enantioselective OTUD7B fragment discovery through chemoproteomics screening and high-throughput optimisation” (Communications Chemistry, 2025)
